In PubChem BioAssay (Tox21):
Records with an inconclusive call do not appear. Where a call stands in place of a potency, no number is given. Some structures have more than one record in an assay (separate samples or runs), and their calls can disagree. Calls of active or inactive are those of the source. The call rests on the fitted dose curve.

What was measured:
[1] = target: Acetylcholinesterase (Homo sapiens) (UniProt P22303); assay: Acetylcholinesterase (AChE) small molecule antagonists: colormetric cell-based qHTS assay (AID 1347395); further: nearly all actives have a fitted effect of over 30% in size; further: potency means the concentration at half of the fitted maximal effect
Procedure, shortened: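 After overnight attachment at 37 C, SH-SY5Y cells get 30 min compound exposure; detection cocktail (acetylthiocholine, DTNB) then incubates 90 min at 37 C, and absorbance reflects AChE-generated thiocholine.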

[2] = target: Acetylcholinesterase (Homo sapiens) (UniProt P22303); assay: Acetylcholinesterase (AChE) small molecule antagonists: enzyme-based qHTS assay (AID 1347397); conditions: Potency: AChE enzyme activity inhibition; outcome: AChE enzyme activity inhibition; further: nearly all actives have a fitted effect of over 55% in size
Procedure, shortened: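 Colorimetric DTNB read-out of thiocholine released from acetylthiocholine by recombinant human AChE (50 mU/mL as dispensed). Compounds were preincubated 30 min at RT before substrate/DTNB addition, with a 10 min RT reaction.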

[3] = target: Acetylcholinesterase (Homo sapiens) (UniProt P22303); assay: Acetylcholinesterase (AChE) small molecule antagonists: fluorescence cell-based qHTS assay (AID 1347398); conditions: Potency: AChE activity; outcome: AChE activity; further: nearly all actives have a fitted effect of over 50% in size
Procedure, shortened: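 SH-SY5Y, 2,000 cells/well, attached overnight; cmpd 30 min 37 C; acetylthiocholine/Thiolite Green cocktail 40 min RT; fluorescence Ex/Em 490/520 nm.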

[4] = target: Acetylcholinesterase (Homo sapiens) (UniProt P22303); assay: Acetylcholinesterase (AChE) small molecule antagonists: enzyme-based qHTS assay with human liver microsomes (AID 1347399); conditions: Potency: qHTS inhibition; outcome: qHTS inhibition; further: nearly all actives have a fitted effect of over 60% in size
Procedure, shortened: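 Recombinant human AChE (50 mU/mL in the enzyme mix) and human liver microsomes (0.25 mg/mL final) were preincubated with compound and NADPH (0.25 mg/mL final) for 30 min at 37 C. Acetylthiocholine/DTNB was then added; thiocholine was read colorimetrically after 10 min at room temperature.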

Sequence of Acetylcholinesterase (Homo sapiens) (P22303 whole entry, looked up): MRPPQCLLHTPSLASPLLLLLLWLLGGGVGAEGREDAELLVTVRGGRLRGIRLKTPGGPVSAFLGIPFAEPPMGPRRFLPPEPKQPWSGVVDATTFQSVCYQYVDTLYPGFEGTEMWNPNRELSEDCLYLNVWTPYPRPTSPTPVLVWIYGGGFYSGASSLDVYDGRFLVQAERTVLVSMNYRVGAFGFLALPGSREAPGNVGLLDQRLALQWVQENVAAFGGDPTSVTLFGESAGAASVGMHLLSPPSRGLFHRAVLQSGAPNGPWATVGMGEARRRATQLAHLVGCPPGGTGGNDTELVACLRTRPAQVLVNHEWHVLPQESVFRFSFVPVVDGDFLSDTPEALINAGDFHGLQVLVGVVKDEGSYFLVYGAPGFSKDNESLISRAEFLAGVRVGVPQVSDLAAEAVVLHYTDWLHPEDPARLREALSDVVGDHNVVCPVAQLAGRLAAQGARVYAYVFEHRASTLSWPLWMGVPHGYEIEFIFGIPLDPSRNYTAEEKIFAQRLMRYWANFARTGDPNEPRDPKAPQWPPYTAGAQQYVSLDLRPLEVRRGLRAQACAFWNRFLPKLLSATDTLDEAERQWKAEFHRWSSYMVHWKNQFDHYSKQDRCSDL

SMILES: Cn1c([N+](=O)[O-])cnc1COC(N)=O
- Potency [1]: inactive
- Potency [2]: inactive
- Potency [3]: inactive
- Potency [4]: inactive

SMILES: NCCc1ccc(O)c(O)c1
- outcome [1]: inactive
- outcome [2]: inactive
- outcome [3]: inactive
- outcome [4]: inactive

SMILES: CC(C)C(=O)OCc1ccccc1
- Potency [1]: inactive
- Potency [2]: inactive
- Potency [3]: inactive
- Potency [4]: inactive

SMILES: CC(C=O)Cc1ccc(C(C)(C)C)cc1 (stereo not given)
- Potency [1]: inactive
- Potency [2]: inactive
- Potency [3]: inactive
- Potency [4]: inactive

SMILES: CN(C)CCc1c[nH]c2ccc(C[C@H]3COC(=O)N3)cc12
- Potency [1]: inactive
- Potency [2]: inactive
- Potency [3]: inactive
- Potency [4]: inactive

SMILES: CO/N=C(\C(=O)O)c1csc(NC(=O)CCl)n1
- Potency [1]: inactive
- Potency [2]: inactive
- Potency [3]: inactive
- Potency [4]: inactive

SMILES: O=C1Nc2ccccc2C1=O
- Potency [1]: inactive
- Potency [2]: inactive
- Potency [3]: inactive
- Potency [4]: inactive

SMILES: Clc1nc2ccccc2s1
- Potency [1]: inactive
- Potency [2]: inactive
- Potency [3]: inactive
- Potency [4]: inactive

SMILES: CCN(Cc1cccc(S(=O)(=O)O)c1)c1ccccc1
- Potency [1]: inactive
- Potency [2]: inactive
- Potency [3]: inactive
- Potency [4]: inactive

SMILES: CCCOC(=O)CCCCC(=O)OCCC
- Potency [1]: inactive
- Potency [2]: inactive
- Potency [3]: inactive
- Potency [4]: inactive

SMILES: O=[N+]([O-])c1ccccc1Nc1ccccc1
- Potency [1]: inactive
- Potency [2]: inactive
- Potency [3]: inactive
- Potency [4]: inactive

SMILES: CC(=O)CCCCn1c(=O)c2c(ncn2C)n(C)c1=O
- Potency [1]: inactive
- Potency [2]: inactive
- Potency [3]: inactive
- Potency [4]: inactive

SMILES: COc1nc(C)nc(N)n1
- Potency [1]: inactive
- Potency [2]: inactive
- Potency [3]: inactive
- Potency [4]: inactive

SMILES: CCCCCCC1CCCC(=O)O1 (stereo not given)
- Potency [1]: inactive
- Potency [2]: inactive
- Potency [3]: inactive
- Potency [4]: inactive

SMILES: C=Cc1ccc(OC(C)=O)cc1
- Potency [1]: inactive
- Potency [2]: inactive
- Potency [3]: inactive
- Potency [4]: inactive

SMILES: CC(C)(O)c1ccc(CNC(=O)c2cccnc2Oc2ccc3nonc3c2)cc1
- Potency [1]: inactive
- Potency [2]: inactive
- Potency [3]: inactive
- Potency [4]: inactive

SMILES: CC(O)CC(C)(C)O (stereo not given)
- Potency [1]: inactive
- Potency [2]: inactive
- Potency [3]: inactive
- Potency [4]: inactive

SMILES: c1ccc(Cc2ccccc2)cc1
- Potency [1]: inactive
- Potency [2]: inactive
- Potency [3]: inactive
- Potency [4]: inactive

SMILES: O=P(c1ccccc1)(c1ccccc1)c1ccccc1
- Potency [1]: inactive
- Potency [2]: inactive
- Potency [3]: inactive
- Potency [4]: inactive

SMILES: Cc1ccc(-c2ccccc2C#N)cc1
- Potency [1]: inactive
- Potency [2]: inactive
- Potency [3]: inactive
- Potency [4]: inactive

SMILES: O=C(O)c1ccc2c(c1)C(=O)OC2=O
- Potency [1]: inactive
- Potency [2]: inactive
- Potency [3]: inactive
- Potency [4]: inactive

SMILES: CN(C)c1ccc(CCO)cc1
- Potency [1]: inactive
- Potency [2]: inactive
- Potency [3]: inactive
- Potency [4]: inactive

SMILES: CCCCC(=O)OCC(=O)[C@H]1[C@H](C)C[C@H]2[C@@H]3C[C@H](F)C4=CC(=O)C=C[C@]4(C)[C@@]3(F)[C@@H](O)C[C@@]21C
- Potency [1]: inactive
- Potency [2]: inactive
- Potency [3]: inactive
- Potency [4]: inactive

SMILES: CCCCOCCOCCOCCOCCO
- Potency [1]: inactive
- Potency [2]: inactive
- Potency [3]: inactive
- Potency [4]: inactive

SMILES: OCC(CO)(CBr)CBr
- Potency [1]: inactive
- Potency [2]: inactive
- Potency [3]: inactive
- Potency [4]: inactive

SMILES: [Cl][In]([Cl])[Cl]
- Potency [1]: inactive
- Potency [2]: inactive
- Potency [3]: inactive
- Potency [4]: inactive

SMILES: C=C/C=C/C=C/CCCCC
- activity, negative = inhibition [1]: 0.16% [at 23.6 µM] (inactive)
- activity change, negative = inhibition [2]: 0.676% [at 23.6 µM] (inactive)
- activity change, negative = inhibition [3]: -10.6% [at 23.8 µM] (inactive)
- activity change, negative = inhibition [4]: -1.78% [at 23.6 µM] (inactive)

SMILES: O=C(O)C(=O)O
- Potency [1]: inactive
- Potency [2]: inactive
- Potency [3]: inactive
- Potency [4]: inactive

SMILES: Cc1cc(C)cc(OCC2CNC(=O)O2)c1 (stereo not given)
- Potency [1]: inactive
- Potency [2]: inactive
- Potency [3]: inactive
- Potency [4]: inactive

SMILES: CCC(COC(=O)CCS)(COC(=O)CCS)COC(=O)CCS
- Potency [1]: inactive
- Potency [2]: inactive
- Potency [3]: inactive
- Potency [4]: inactive

SMILES: CC(C)(C)c1ccc(S)cc1
- Potency [1]: inactive
- Potency [2]: inactive
- Potency [3]: inactive
- Potency [4]: inactive

SMILES: Cn1nnc2c(C(N)=O)ncn2c1=O
- Potency [1]: inactive
- Potency [2]: inactive
- Potency [3]: inactive
- Potency [4]: inactive

SMILES: Cc1ccc(S(=O)(=O)NC(=O)NC2CCCC2)cc1
- Potency [1]: inactive
- Potency [2]: inactive
- Potency [3]: inactive
- Potency [4]: inactive

SMILES: O=C(O)CCCC(=O)O
- Potency [1]: 6.21 µM (active) and inactive
- Potency [2]: inactive
- Potency [3]: inactive
- Potency [4]: inactive

SMILES: CC1CN(c2ccccc2)NC1=O (stereo not given)
- Potency [1]: inactive
- Potency [2]: inactive
- Potency [3]: inactive
- Potency [4]: inactive

SMILES: O=C(O)c1cc(O)c2c(c1)C(=O)c1cccc(O)c1C2=O
- Potency [1]: inactive
- Potency [2]: inactive
- Potency [3]: inactive
- Potency [4]: inactive

SMILES: CCCCOCCOCCOCCCC
- Potency [1]: inactive
- Potency [2]: inactive
- Potency [3]: inactive
- Potency [4]: inactive

SMILES: C[C@]1(Cn2ccnn2)[C@H](C(=O)O)N2C(=O)C[C@H]2S1(=O)=O
- Potency [1]: inactive
- Potency [2]: inactive
- Potency [3]: inactive
- Potency [4]: inactive

SMILES: O=C(Oc1ccccc1)c1ccccc1
- Potency [1]: inactive
- Potency [2]: inactive
- Potency [3]: inactive
- Potency [4]: inactive

SMILES: CCCCCOC(C)=O
- Potency [1]: 32.1 µM (active) and inactive
- Potency [2]: inactive
- Potency [3]: inactive
- Potency [4]: inactive

SMILES: CCCCNS(=O)(=O)c1ccccc1
- Potency [1]: inactive
- Potency [2]: inactive
- Potency [3]: inactive
- Potency [4]: inactive

SMILES: Nc1cccc2c1CN(C1CCC(=O)NC1=O)C2=O (stereo not given)
- Potency [1]: inactive
- Potency [2]: inactive
- Potency [3]: inactive
- Potency [4]: inactive

SMILES: CC(CCO)CCCC(C)(C)O (stereo not given)
- Potency [1]: inactive
- Potency [2]: inactive
- Potency [3]: inactive
- Potency [4]: inactive

SMILES: CC(N)CN (stereo not given)
- Potency [1]: inactive
- Potency [2]: inactive
- Potency [3]: inactive
- Potency [4]: inactive

SMILES: NCCN1CCNC1=O
- Potency [1]: inactive
- Potency [2]: inactive
- Potency [3]: inactive
- Potency [4]: inactive

SMILES: Cc1ccc(N=Nc2c(O)ccc3ccccc23)c(C)c1
- Potency [1]: inactive
- Potency [2]: inactive
- Potency [3]: inactive
- Potency [4]: inactive

SMILES: NCCOCCOCCN
- Potency [1]: inactive
- Potency [2]: inactive
- Potency [3]: inactive
- Potency [4]: inactive

SMILES: CCC(C)c1ccccc1O (stereo not given)
- Potency [1]: inactive
- Potency [2]: inactive
- Potency [3]: inactive
- Potency [4]: inactive

SMILES: CCCCCCCCCCCCCCCC(=O)O
- Potency [1]: inactive
- Potency [2]: inactive
- Potency [3]: inactive
- Potency [4]: inactive

SMILES: CN(C)CCN(Cc1ccsc1)c1ccccn1
- Potency [1]: inactive
- Potency [2]: inactive
- Potency [3]: inactive
- Potency [4]: inactive

SMILES: CCCCCCCCCCCCCOC(=O)CCSCCC(=O)OCCCCCCCCCCCCC
- activity, negative = inhibition [1]: 3.05% [at 23.6 µM] (inactive)
- activity change, negative = inhibition [2]: 1.34% [at 23.6 µM] (inactive)
- activity change, negative = inhibition [3]: -0.492% [at 23.8 µM] (inactive)
- activity change, negative = inhibition [4]: 0.346% [at 23.6 µM] (inactive)

SMILES: CC[C@H](C)C(=O)O[C@H]1C[C@H](O)C=C2C=C[C@H](C)[C@H](CC[C@@H](O)C[C@@H](O)CC(=O)O)[C@H]21
- Potency [1]: inactive
- Potency [2]: inactive
- Potency [3]: inactive
- Potency [4]: inactive

SMILES: N=c1ccn2c(n1)O[C@H]1[C@H](O)[C@@H](CO)O[C@H]12
- Potency [1]: inactive
- Potency [2]: inactive
- Potency [3]: inactive
- Potency [4]: inactive

SMILES: C[C@]12C=CC(=O)C=C1CC[C@@H]1[C@@H]2[C@@H](O)C[C@@]2(C)[C@H]1CC[C@]2(O)C(=O)CO
- Potency [1]: inactive
- Potency [2]: inactive
- Potency [3]: inactive
- Potency [4]: inactive

SMILES: CC(COC(C)(C)C)OCCCO (stereo not given)
- Potency [1]: inactive
- Potency [2]: inactive
- Potency [3]: inactive
- Potency [4]: inactive

SMILES: CCOC(=O)C1=C(C)NC(C)=C(C(=O)OC)C1c1cccc(Cl)c1Cl (stereo not given)
- Potency [1]: inactive
- Potency [2]: inactive
- Potency [3]: inactive
- Potency [4]: inactive

SMILES: C=C(C)[C@H]1CC=C(C)C(=O)C1
- Potency [1]: inactive
- Potency [2]: inactive
- Potency [3]: inactive
- Potency [4]: inactive

SMILES: C=C(C)c1cccc(C(C)(C)N=C=O)c1
- Potency [1]: inactive
- Potency [2]: inactive
- Potency [3]: inactive
- Potency [4]: inactive

SMILES: COc1cc2c(c(OC)c1OC)-c1ccc(OC)c(=O)cc1[C@@H](NC(C)=O)CC2
- Potency [1]: inactive
- Potency [2]: inactive
- Potency [3]: inactive
- Potency [4]: inactive

SMILES: C=CCOCC(CO)(COCC=C)COCC=C
- Potency [1]: inactive
- Potency [2]: inactive
- Potency [3]: inactive
- Potency [4]: inactive
